Each structure is given as a SMILES string. The campaign covered roughly 10,000 compounds. About 20 (0.2%) were called active. These entries were drawn from the full list. Values without a mark were called inactive. No rule for the calls is given here.

The experiment in a line: boosters of cytokine-driven VCAM-1 levels – imaging, high-content imaging, pooled HUVEC, TNFa stimulus (AID 457).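 As to augmentation: cells exposed to compound for 24 hours before fixing.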 The note with it: TNFa-induced VCAM-1 immunofluorescence imaging;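 compounds tested at 5 µM in the well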.
Take `CC(C)Oc1cc2oc(=O)c3c(c2cc1Cl)CCC3`: the augmentation entry is “inactive”.
For `O=C(CSc1nc2ccccc2s1)N1CCN(C(=O)c2ccco2)CC1` the value was “inactive”.
The same measure for `CCOc1ccccc1N1CCN(S(=O)(=O)c2cccc3nsnc23)CC1`: “inactive”; for `Cn1c(=O)c2c(nc(NCc3ccccc3)n2CCCc2ccccc2)n(C)c1=O`: “inactive”.
For `CCOC(=O)c1[nH]c(CSc2nnc(-c3ccc(OC)cc3)o2)c(C(=O)OCC)c1C` the value was “inactive”; for `O=C(Nc1cnn(C23CC4CC(CC(C4)C2)C3)c1)c1cnn2c(C(F)(F)F)cc(-c3ccco3)nc12`, “inactive”; for `Cc1noc(C)c1CSc1ccccc1C(=O)N1CCN(c2ccccc2)CC1`, “inactive”.
On to `CCn1cc(C2=NCC(C)O2)c2ccccc21` (centres undefined), for which the augmentation result was “inactive”.
The same measure for `CCC(=O)N1CCc2cc(Br)cc(S(=O)(=O)C3(C(=O)OC)CC3)c21`: “inactive”; for `COc1ccc(Cl)cc1NC(=O)CCN1CCN(c2ccccc2C)CC1`: “inactive”.
The same measure for `COC(=O)c1ccc2ncccc2c1`: “inactive”; for `Cc1cccc(C2CC(c3ccccc3)Nc3nc(N)nn32)c1` (centres undefined): “inactive”.
The same measure for `O=C(NCCCN1CCCC1=O)c1cncc(Br)c1`: “inactive”; for `Cc1ccccc1-c1noc(N)c1C#N`: “inactive”.
Regarding `COc1ccccc1-c1nnc(SCC(=O)NC2CCCCC2)o1`, the augmentation result is “inactive”.
For `O=C(CSc1nnnn1-c1ccccc1Cl)Nc1ccc2c(c1)OCCO2` the value was “inactive”; for `O=C(CCNC(=O)c1ccc(Br)o1)NC1CCCC1`, “inactive”; for `N#Cc1cnn(Cc2ccc(Cl)cc2)c1N`, “inactive”.
The same measure for `COc1ccc(N2CCN(C(=O)CSc3ccccc3)CC2)cc1`: “inactive”; for `Cc1csc(NC(=O)c2cccc(S(=O)(=O)N3CCCCC3)c2)n1`: “inactive”; for `COCc1[nH]nc2c1C(c1cc(OC)c(O)c(OC)c1)C(C#N)=C(N)O2` (centres undefined): “inactive”.
Consider `Cc1cc(NC(=O)CCC(=O)N(c2cccnc2)C(C(=O)NC2CCCC2)c2ccccc2F)no1` (centres undefined), for which the augmentation result was “inactive”.
For `CN(C)c1ccc(CNn2cnnc2)cc1` the value was “inactive”; for `O=C(NC1CC2CCC1C2)c1ccc(CN2CCOCC2)cc1` (centres undefined), “inactive”; for `CCOc1ccc2nc(NC(=O)CSc3nc4ccccc4c(=O)n3Cc3ccco3)sc2c1`, “inactive”.
For `c1ccc(-n2ncc3c(N4CCCCC4)ncnc32)cc1` the value was “inactive”; for `CCOc1ccccc1C(=O)NCC(=O)OCC(=O)N1C(C)CCCC1C` (centres undefined), “inactive”; for `Cc1nc2oc3c(NCc4ccccn4)ncnc3c2c2c1COC(C)(C)C2`, “inactive”.
The same measure for `O=C(c1ccc(NS(=O)(=O)c2cccs2)cc1)N1CCCCC1`: “inactive”; for `COCCNC(=O)c1ccc2c(c1)nc(C)n2-c1cccc(F)c1`: “inactive”; for `O=C(c1ccc(Cl)cc1)N(Cc1cccs1)C1CCS(=O)(=O)C1` (centres undefined): “inactive”.
With `CN(C(=O)c1c(Cl)nc2sccn12)C1CCCCC1`, the augmentation result is “inactive”.
On to `O=C(COC(=O)C1=COCCO1)Nc1ccccc1Oc1ccccc1`, for which the augmentation result was “inactive”.
The same measure for `O=C(CN1C(=O)CSC1=O)Nc1ccc(N2CCOCC2)cc1`: “inactive”; for `CCN(CC)CCN1C(=O)C(=O)/C(=C(/O)c2c(C)[nH]c(C(=O)OC)c2C)C1c1ccco1` (centres undefined): “inactive”.
For `CCNC(=O)N(C)c1nncnc1C(=O)NC` the value was “inactive”.
For `Cc1noc(C)c1S(=O)(=O)N1CCC(C(=O)N2CCN(Cc3ccc4c(c3)OCO4)CC2)CC1` the value was “inactive”; for `O=C(CSc1nnc(-c2ccncc2)n1-c1ccc(F)cc1)NC(=O)NCc1ccco1`, “inactive”.
In the case of `COc1ccc(S(=O)(=O)NC(CC(=O)NCc2ccco2)c2ccco2)cc1` (centres undefined), the augmentation entry is “inactive”.
As for `COc1ccc2nc(NC(=O)C3CCCN(S(=O)(=O)c4cccc5nsnc45)C3)sc2c1` (centres undefined), the augmentation entry is “inactive”.
For `COC(=O)C(CCCCNC(=O)OCc1ccccc1)NC(=O)CN` (centres undefined) the value was “inactive”; for `CCCCC(CC)Cn1c2nc3ccccc3nc2c2c(=N)oc(C)nc21` (centres undefined), “inactive”; for `O=C(CCCN1C(=O)c2ccccc2C1=O)NCc1cccnc1`, “inactive”.
The same measure for `CCN(CC)S(=O)(=O)c1cccc(-c2nnc(SCC(N)=O)n2CCc2ccccc2)c1`: “inactive”.
The same measure for `CCc1c(C(=O)Nc2cc(C)ccc2OC)[nH]c(C)c1C(C)=O`: “inactive”; for `COC(=O)c1ccc(-c2nn(C)c(=O)c3ccccc23)cc1`: “inactive”; for `Cc1cc2ncn(S(=O)(=O)c3ccc(S(=O)(=O)N4CCOCC4)cc3)c2cc1C`: “inactive”.
Regarding `Cc1ccccc1NC(=O)CN1CCC(NC(=O)Nc2ccccc2)CC1`, the augmentation result was “inactive”.
For the molecule `O=C(Nc1ccc(O)cc1)C1CCCN1S(=O)(=O)c1ccc(F)cc1` (centres undefined), the augmentation result is “inactive”.
Consider `O=c1c2ccccc2cnn1-c1nc2ccccc2s1`, for which the augmentation result is “inactive”.
The same measure for `CCc1nnc(NC(=O)CSc2nc3ccccc3s2)s1`: “inactive”; for `Cc1cccc(C(=O)N(C)c2nnc(-c3ccncc3)s2)c1`: “inactive”.
For `CCOC(=O)CC1(CC(=O)OCC)NC(=O)c2c(C)sc(C(=O)OCC)c2N1` the value was “inactive”; for `CCSc1nc(-c2ccc(OC)cc2)ccc1C#N`, “inactive”.
The same measure for `COC(=O)c1ccccc1NC(=O)c1cc(-c2ccc(OC)c(OC)c2)on1`: “inactive”; for `Cc1cccc(N(CC(=O)Nc2ccc(CC#N)cc2)S(C)(=O)=O)c1`: “inactive”.
As for `COc1ccc(CN(C(=O)c2oc3ccccc3c2C)C2CCS(=O)(=O)C2)cc1` (centres undefined), the augmentation result was “inactive”.
As for `Cn1c(=O)c2ncn(CC(=O)NCCOc3ccc(C(C)(C)C)cc3)c2n(C)c1=O`, the augmentation entry was “inactive”.
For `CSc1nc2ccc(S(=O)(=O)N3CCOCC3)cc2s1` the value was “inactive”; for `Cn1c(Cc2cccs2)nnc1SCC(=O)N1CCc2ccccc21`, “inactive”.
Consider `O=S(=O)(c1cccc(S(=O)(=O)N2CCC(N3CCCCC3)CC2)c1)N1CCOCC1`, for which the augmentation result is “inactive”.
For `Cc1ccccc1CS(=O)(=O)Cc1ccc(C(=O)NCCCN2CCOCC2)o1` the value was “inactive”; for `COc1cccc(-c2noc(CCC(=O)NC3CCCCC3)n2)c1`, “inactive”.
For `CCOC(=O)CSC1=Nc2ccccc2C2=NC(CC(=O)NCc3ccc(OC)cc3)C(=O)N12` (centres undefined) the value was “inactive”.
The same measure for `Cc1cc(NC(=O)C23CCC(C)(c4nc5cc(Cl)c(Cl)cc5nc42)C3(C)C)no1` (centres undefined): “inactive”; for `Cc1ccc(/C(O)=C2\C(=O)C(=O)N(CCCN(C)C)C2c2ccccn2)cc1` (centres undefined): “inactive”.
On to `O=C(OCc1ccc2c(c1)OCO2)c1ccc(S(=O)(=O)N2CCCCC2)cc1`, for which the augmentation entry is “inactive”.
As to `CCN(CC)S(=O)(=O)c1ccc(S(=O)(=O)N(Cc2ccccn2)Cc2ccco2)cc1`, the augmentation result is “inactive”.
For `O=C(COc1ccc(S(=O)(=O)NC2CCCCC2)cc1)NCc1ccccn1` the value was “inactive”; for `CCCCOc1ccc(N(CC(=O)NC2CCCC2)C(=O)CCC(=O)Nc2ccccn2)cc1`, “inactive”.
Take `CS(=O)(=O)Nc1ccc(C(=O)NCc2ccco2)cc1`: the augmentation result was “inactive”.
Take `CCN(Cc1nc2cc(OC)c(OC)cc2c(=O)[nH]1)C(=O)c1ccc(S(=O)(=O)N(C)C)cc1`: the augmentation result is “inactive”.
The same measure for `O=C(CP(=O)(c1ccccc1)c1ccccc1)N1CCCCC1`: “inactive”; for `Cc1cnc(C(=O)Nc2ccc(N3CCN(C(=O)OC(C)(C)C)CC3)cc2)cn1`: 14.8%; for `COc1cccc(N2CCN(CC(=O)Nc3nnc(-c4ccccc4)s3)CC2)c1`: “inactive”.
The same measure for `Oc1ccc(N2CCN(C(c3ccncc3)c3nnnn3C3CCCC3)CC2)cc1` (centres undefined): “inactive”; for `C1CCC2=NCCCN2CC1`: “inactive”; for `CCOc1ccc(N(CC(=O)Nc2ccc(F)c(F)c2)S(=O)(=O)c2c(C)noc2C)cc1`: “inactive”.
As for `COc1cc(Cl)c(C)cc1NC(=O)COC(=O)c1cnc(C)cn1`, the augmentation result was “inactive”.
The same measure for `O=C(CC1CCCCC1)NCc1ccccn1`: “inactive”; for `COc1ccccc1CNS(=O)(=O)c1ccc(NC(C)=O)cc1`: “inactive”; for `COc1ccc(S(=O)(=O)NC2CCCCC2)c(C)c1C`: “inactive”.
For `Cc1nc2ccc(S(=O)(=O)NCC(=O)N3CCc4ccccc4C3)cc2s1` the value was “inactive”; for `CCOc1ccccc1Nc1nc2ccccc2[nH]1`, “inactive”.
For `Cc1ccc2nc(-c3ccc4c(c3)OCCO4)cc(C(=O)O)c2c1` the value was “inactive”.
Turning to `COc1ccc(C(=O)NCCc2nnc(SCc3nc4ccccc4c(=O)[nH]3)n2C)cc1`, the augmentation result is “inactive”.
On to `Cc1cc(NC(=O)c2cc3ccccc3o2)cc(C)c1OCC(=O)N1CCOCC1`, for which the augmentation entry was “inactive”.
Consider `Cc1c(C(=O)OCC(C)C)[nH]c2c1C(=O)CC(c1ccco1)C2` (centres undefined), for which the augmentation result was “inactive”.
For `CC(NC(=O)c1ccc(F)cc1)C(c1cccs1)N1CCN(C)CC1` (centres undefined) the value was “inactive”.
For `C=CCN1C(=O)C2(C(C#N)=C(N)Oc3n[nH]c(CCC)c32)c2ccccc21` (centres undefined) the value was “inactive”; for `CCOC(=O)c1c(NC(=O)OC)sc(C(=O)N(C)C)c1C`, “inactive”; for `COc1ccc(N(C)C(=O)CCS(=O)(=O)c2cccc3nonc23)cc1`, “inactive”.
For `COc1ccc(CCNC(=O)CCN2C(=O)C3CC=CCC3C2=O)cc1OC` (centres undefined) the value was “inactive”; for `O=C(Nc1ccccc1)c1cnc2n(c1=O)CCS2`, “inactive”; for `C=CCn1cnc2c(NCc3ccccc3)ncnc21`, “inactive”.
As to `Cc1cc(C)n(S(=O)(=O)c2cc(C(=O)O)c(Cl)cc2Cl)n1`, the augmentation entry is “inactive”.
For the molecule `CCOC(=O)C1=C(CN2CCOCC2)NC(=O)NC1c1cc(C)ccc1C` (centres undefined), the augmentation entry was “inactive”.
For `O=C(O)CC(NC(=O)c1ccccc1NC(=O)c1ccccc1)C(=O)O` (centres undefined) the value was “inactive”.
For `COc1ccc2cc(CN(CCO)C(=O)c3ccc(Br)cc3)c(=O)[nH]c2c1`, the augmentation entry is “inactive”.
The same measure for `COc1cc(OC)cc(-c2nnc(SCC(=O)Nc3cc(C)on3)o2)c1`: “inactive”.
The same measure for `Cc1ccc(C(=O)OCC(=O)Nc2ccc3c(c2)OCO3)o1`: “inactive”; for `Cc1cc2ccccc2c(=O)n1CC(=O)N(C)c1ccc(F)cc1`: “inactive”; for `CC(Oc1ccccc1)C(=O)Nc1ccc(S(=O)(=O)NCC2CCCO2)cc1` (centres undefined): “inactive”.
For `Cn1c(NC(=O)c2cccc(Cn3cc(Cl)cn3)c2)nc2ccccc21` the value was “inactive”; for `Cc1cc2c(s1)c1cnn(CC(=O)NCCc3ccccc3)c(=O)c1n2C`, “inactive”; for `COc1ccc2c(c1)CCc1c(C(=O)N3CC4(C)CC3CC(C)(C)C4)noc1-2` (centres undefined), “inactive”.
`O=C(Cn1ccc2ccccc2c1=O)NCCC(=O)N1CCN(C(=O)c2ccco2)CC1`: the augmentation result was “inactive”.
Regarding `CCN(CC)C1CCCCC1NS(=O)(=O)c1ccc(Cl)cc1` (centres undefined), the augmentation result is “inactive”.
The same measure for `Cn1c(=O)cc(OCC(=O)N2CCN(c3cccc(C(F)(F)F)c3)CC2)c2ccccc21`: “inactive”.

The values above are taken from PubChem BioAssay AID457 (Sanford-Burnham Center for Chemical Genomics, 2006).
